From PubChem BioAssay
This is a sample that favours compounds with a hit; in the whole collection about 14% have one here.
Giardia FBPA inh – Giardia lamblia aldolase inhibition. Potency, µM (series often up to 59.6 µM), without a hit: top-dose activity, negative = inhibition, usual class: inhibitors. 0.71% of 290,000 active. purified Giardia FBPA; further: potency means the concentration at half of the fitted maximal effect; on the % scale 0 is the no-effect control and ±100 the full control effect; nearly all actives have a fitted effect of over 55% in size
Target sequence (A8B2U2 whole entry, looked up): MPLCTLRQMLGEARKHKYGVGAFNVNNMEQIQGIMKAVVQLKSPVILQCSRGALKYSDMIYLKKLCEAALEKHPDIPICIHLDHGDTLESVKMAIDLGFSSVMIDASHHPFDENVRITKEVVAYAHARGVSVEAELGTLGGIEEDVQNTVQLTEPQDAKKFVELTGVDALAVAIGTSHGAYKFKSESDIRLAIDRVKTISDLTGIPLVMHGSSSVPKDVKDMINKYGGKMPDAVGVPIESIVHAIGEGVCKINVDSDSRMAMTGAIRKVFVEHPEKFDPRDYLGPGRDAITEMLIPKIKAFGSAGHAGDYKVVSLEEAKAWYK
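40 nM FBPA preincubated 10 min at RT with compound (up to 57.5 uM final), then substrate plus GAPDH/TPI/NAD/arsenate coupling and diaphorase/resazurin added. Fluorescence read after 20 min at RT, 525/598 nm.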
Shiga inhibitor – inhibitors of Shiga toxin in Vero cells. inhibition, % at 38.7 µM. AID 2315. 9.2% of 290,000 active. Vero cells, Shiga toxin protein synthesis inhibition reporter; in the data active means inhibition mostly above about 28%, no sharp cut-off; inactive means mostly below about 43%; further: 0% is about no effect
NS1 function inh – blocks influenza NS1 protein function; Potency, µM (titrated, usually from 46.1 µM), for inactives: top-dose activity, positive = more growth; 0.4% of 270,000 active; calls by dose curve; further: potency means the concentration at half of the fitted maximal effect; actives are rising curves; nearly all actives have a fitted effect of over 50% in size
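Recovery from NS1-induced slow growth read by OD600 in budding yeast switched to galactose assay medium (pH 6.0, -URA) at 1:100 dilution. Compound 23 nl per well; the matching strain lacking NS1 serves as control.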
LmPK inhibitor – blocks Leishmania mexicana pyruvate kinase activity | Q27686 | Potency, µM (highest dose often 57.5 µM), for inactives: at the highest dose activity change, negative = inhibition, most hits filed as inhibitors | 0.37% of 290,000 active | purified LmPK, Kinase-Glo ATP luminescence, 1 h; further: potency means the concentration at half of the fitted maximal effect; on the % scale 0 is the no-effect control and ±100 the full control effect
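ATP generated from ADP (0.1 mM) and PEP (0.5 mM) by 0.1 nM LmPK over 1 h at room temperature (pH 7.2 imidazole buffer) was detected by coupled luciferase luminescence. Values were normalized to uninhibited and no-enzyme wells.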
CHX counter – counter-screen for Shiga toxin inhibitors: cycloheximide protein synthesis inhibition | 12% of 300,000 active | max response, % | cell reporter, cycloheximide protein synthesis inhibition counterscreen | AID 2314; in the data active means max response mostly above about 13%, no sharp cut-off; inactive means mostly below about 14%; further: read at 38.3 µM for the half of the compounds with a filed dose; 0% is about no effect
Active calls of the source: *; ? = inconclusive; nt = no result shown; [ ] = remark or other dose. Unless noted, the call rests on the fitted dose curve; in most records, active means well fitted curve in the direction sought with a large enough effect; inconclusive means small, poorly fitted or top-dose-only effect, or another doubt; inactive means no such curve, though single readings can be large; an effect the other way counts as inactive or inconclusive.

SMILES	Giardia FBPA inh	Shiga inhibitor	NS1 function inh	LmPK inhibitor	CHX counter
COc1ccc(-c2nc3cnc(N4CCNCC4)nc3n(CCc3ccccc3)c2=O)cc1	-0.5%	nt	nt	nt	nt
Cc1ccc(-c2nc(N3CCOCC3)s[n+]2-c2ccccc2)cc1	0.6%	85.1*	-18.0%	-26.8%	61.6*
O=C(O)/C=C/c1cccc(B(O)O)c1	5.6%	nt	nt	nt	nt
Cc1cc(/C=N/NC(=O)c2ccc(O)cc2)c(C)n1CC(C)C	2.3%	82.0*	2.4%	-1.9%	47.8*
N#Cc1ccccc1CSC1=NCCS1	5.3%	21.4	2.0%	4.8%	9.0
O=C(c1nn2c(C(F)(F)F)cc(-c3cccs3)nc2c1Br)N1CCCc2ccccc21	-3.2%	15.7	24.7%	2.0%	20.8*
Cc1cccc(Nc2ccc(NCc3ccccc3)nn2)c1	6.9%	87.0*	nt	8.4%	31.2*
COc1ccc(NC(=O)NC2CCCc3ccccc32)cc1OC (stereo unspecified)	nt	31.0*	-4.7%	-7.0%	33.5*
COc1cccc2cc(C(C)OC(=O)Nc3ccc(C)cc3)oc12 (stereo unspecified)	-6.6%	16.4	0.2%	-1.5%	6.1
CC(C)(C)n1cnc2cc(NCc3ccc(Br)cc3)ccc21	-2.8%	116.9*	-3.6%	1.2%	46.9*
COC(=O)c1ccc(C(=O)Nc2ccc(C(C)C)cc2N)cc1	0.0%	69.5*	nt	7.7%	32.1*
O=C(Nc1ccccc1)OCc1cncs1	4.3%	32.1*	-2.4%	-12.3%	21.6
O=C(COC(=O)c1ccco1)Nc1nc2c(F)c(F)c(F)cc2s1	2.0%	-4.9	-8.4%	1.0%	1.6
Cc1[nH]n(-c2ccccc2)c(=O)c1/C=N/N(c1ccccc1)c1ccccc1	11.7%	19.2	10.3%	5.8%	-4.9
O=C(/C=C/c1ccco1)Nc1cccc(C(=O)Nc2ccccc2C(=O)O)c1	-3.0%	-6.3	11.6%	10.0%	-0.7
O=C(CCC(=O)Nc1ccccc1Cl)NNC(=O)NC1CCCCC1	nt	-14.7	-2.3%	-11.0%	-2.0
O=C(OCc1cncs1)c1cccs1	3.1%	19.3	-1.8%	-0.3%	5.2
N/C(=N/OC(=O)c1ccccc1F)c1nonc1N	2.2%	64.0*	-8.3%	14.1µM*	35.4*
COc1ccc(Nc2nc(N)nc(CSc3nc(C)cc(C)n3)n2)cc1	0.7%	48.6*	-1.6%	-1.0%	17.9*
O=C(N/N=C/c1ccc(OC(=O)c2ccccc2Cl)cc1)c1ccccn1	7.9%	50.6*	-4.3%	-0.5%	48.9*
COc1ccc(-n2cnnc2SCC(=O)Nc2cc(S(=O)(=O)N3CCCCC3)ccc2C)cc1	?	-3.0	7.7%	0.8%	-3.2
O=C1CSc2ccc(S(=O)(=O)N3CCN(c4ccccc4F)CC3)cc2N1	nt	-6.0	-4.0%	8.7%	7.5
Cc1ccc(C(=O)N2CCN(c3ccc(NC(=O)Cc4ccccc4)cc3)CC2)cc1	nt	12.3	13.0%	2.0%	19.5
O=C(CSc1ccc2nc(-c3ccccc3)cn2n1)NCC1CCCO1 (stereo unspecified)	-6.3%	69.9*	-2.4%	1.7%	22.8*
Cc1ccc(NCC(=O)N/N=C\C(Br)=C\c2ccccc2)cc1	1.5%	-17.9	-9.1%	-2.0%	8.6
SMILES	Giardia FBPA inh	Shiga inhibitor	NS1 function inh	LmPK inhibitor	CHX counter
COc1ccc(Nc2nc(-c3cccnc3)cs2)c(OC)c1	-16.2%	37.8*	-62.0%	-1.7%	37.5*
O=[N+]([O-])c1ccccc1S(=O)(=O)N1CCN(C2CCN(Cc3ccccc3)CC2)CC1	nt	-13.7	4.3%	-5.4%	-2.7
CC1=Nc2ccccc2N=C(NC(=O)/C=C/C(=O)O)C1c1ccccc1 (stereo unspecified)	-28.2%	77.3*	1.4%	-8.2%	40.3*
COc1ccc(C2CC(=O)c3ccccc3O2)cc1 (stereo unspecified)	-0.5%	25.4	-30.5%	-0.3%	41.4*
C[C@H](O)[C@@H]1C(=O)N2C(C(=O)O)=C(SCCN=CN)C[C@@H]12	-6.8%[21.7 µM]	nt	nt	nt	nt
COc1ccc(OC)c(NC(=O)c2cc3ccccc3o2)c1	-26.8%	93.1	-11.4%	2.0%	27.0*
COC(=O)c1ccc(CNC(=O)C2CCC(=O)N(CCc3ccccc3)C2)cc1 (stereo unspecified)	nt	-6.8	-14.6%	-5.9%	0.4
COc1ccc(-n2nc(C)cc2N)cc1	-0.8%	9.8	7.0%	-8.1%	-1.0
CCOC(=O)c1cc2cc(OC)ccc2nc1C	-0.7%	88.4*	-0.5%	-2.1%	16.5*
CN(C)c1ccc(N=Nc2ccccc2C(=O)OCC(=O)Nc2ccccc2C(F)(F)F)cc1	-5.3%	55.8*	?	-3.8%	37.4*
Cc1ccc(N(C(=O)c2csnn2)C(C(=O)NC(C)(C)C)c2ccncc2)cc1 (stereo unspecified)	3.9%	-14.9	5.9%	0.2%	9.1
COc1cccc(OC)c1C(=O)Nc1sc2c(c1C#N)CCC2	-8.2%	9.7	?	-7.6%	0.5
